Our source for the activity change, negative = cytotoxicity values is PubChem BioAssay AID652042 (Broad Institute, 2013).

The whole screen tested about 1,100 compounds, of which about 350 (32%) were called active. How the calls were made is not given here. Only a sample is shown. Measured potencies and affinities stand elsewhere.

This assay can be described thus: viability loss in CEM21 cells – cell-based, CellTiter-Glo luminescence, cherry-picked, cytotoxicity control for viral fusion inhibitor project, dose response (AID 652042). Conditions: CellTiter-Glo ATP luminescence, 24 h; series mostly up to 35 µM. (In general: In ATP-based viability assays light output follows the ATP content of the culture.)
Turning to `O=C(N/N=C/c1ccc(-n2ccnc2)cc1)c1cccs1`, the activity change, negative = cytotoxicity entry was “inactive”.

As for `Cc1ccc(-n2nnnc2-c2cnn(-c3ccc(F)cc3)c2C(F)(F)F)cc1`, the activity change, negative = cytotoxicity entry is “inactive”.

Regarding `CCc1ccc([C@H]2[C@@H]3C(=O)C[C@@H]4C(=O)N(C5CCCCC5)C(=O)[C@@H]4[C@@H]3CN2S(=O)(=O)c2ccc(C)cc2)cc1`, the activity change, negative = cytotoxicity entry was “inactive”.

With `COc1ccc(OC2C(=O)N(Cc3ccc4c(c3)OCO4)C2c2cccs2)cc1` (centres undefined), the activity change, negative = cytotoxicity result is “inactive”.

For the compound `COC(=O)[C@H](Cc1ccccc1)NC(=O)Cn1cnc(C(=O)Nc2ccc(C)c(C)c2)n1`, the activity change, negative = cytotoxicity result is “inactive”.

With `O=S(=O)(c1ccccc1Cl)N1CCCC1c1nc(-c2ccc(Cl)cc2)no1` (centres undefined), the activity change, negative = cytotoxicity result was “inactive”.

For the compound `CCNC(=O)C[C@@H]1CC[C@@H]2[C@H](COC[C@@H](O)CN2C(=O)c2ccccn2)O1`, the activity change, negative = cytotoxicity entry is “inactive”.

For the compound `COc1ccc(CCNc2oc(-c3cccc4ccccc34)nc2P(=O)(OC)OC)cc1OC`, the activity change, negative = cytotoxicity entry was “inactive”.

In the case of `COC(=O)C1(C(=O)OC)C[C@H](c2ccccc2)N(Cc2ccccc2OC)[C@@H]1c1ccccc1`, the activity change, negative = cytotoxicity result was “inactive”.

For `COc1ccc(S(=O)(=O)Nc2ccc3c(c2)CC(=O)N([C@H](C)CO)C[C@H](C)[C@H](CN(C)S(=O)(=O)c2cccs2)O3)cc1`, the activity change, negative = cytotoxicity result is “inactive”.

Turning to `CC(C)CNS(=O)(=O)c1ccc(CCC(=O)N2CCN(Cc3ccc4c(c3)OCO4)CC2)cc1`, the activity change, negative = cytotoxicity result is “inactive”.

As for `C[C@@]12C(=O)N(Cc3ccco3)CC(=O)N1[C@H]1c3ccccc3OC[C@@H]1[C@@H]2c1ccccc1`, the activity change, negative = cytotoxicity result was “inactive”.

Regarding `CN1C(=O)C2(c3ccccc31)N(C)CC(c1ccccc1)C21SC(=S)N(Cc2ccco2)C1=O` (centres undefined), the activity change, negative = cytotoxicity result was “inactive”.

On to `O=C(NCCCN1CCc2ccccc2C1)Nc1ccc(Cl)cc1`, for which the activity change, negative = cytotoxicity result is “inactive”.

As for `CCCCn1c(N)c(N(CC(C)C)C(=O)c2ccc(S(=O)(=O)N(CC)c3ccccc3)cc2)c(=O)[nH]c1=O`, the activity change, negative = cytotoxicity entry was “inactive”.

With `NC(=O)c1sc2nccc(Nc3ccccc3)c2c1N`, the activity change, negative = cytotoxicity entry was “inactive”.

On to `CCc1nc2ccc(C(=O)NCCN3CCNC3=O)cn2c1N(CC)Cc1cccc(Br)c1`, for which the activity change, negative = cytotoxicity entry was “inactive”.

Turning to `Cc1ccccc1OCC(=O)Nc1cccc(C(=O)O)c1`, the activity change, negative = cytotoxicity entry is “inactive”.

Turning to `O=C(Nc1ccc(F)cc1)C1CCCN1S(=O)(=O)c1ccc(Br)cc1` (centres undefined), the activity change, negative = cytotoxicity result is “inactive”.

Turning to `CC(=O)c1c(C)[nH]c(C(=O)OCC(=O)Nc2c(C)cccc2C)c1C`, the activity change, negative = cytotoxicity entry was “inactive”.

For the compound `Cc1ccc(-c2nnc(N3CCN(C(=O)COc4ccccc4)CC3)c3ccccc23)cc1`, the activity change, negative = cytotoxicity entry is “inactive”.

Take `O=C(Cc1ccc(S(=O)(=O)N2CCOCC2)s1)N1CCN(S(=O)(=O)c2ccc(Cl)cc2)CC1`: the activity change, negative = cytotoxicity entry is “inactive”.

Regarding `Cc1cc(Cl)ccc1OCC(=O)NNC(=O)C1CSC2(C)CCC(=O)N12` (centres undefined), the activity change, negative = cytotoxicity result is “inactive”.

Turning to `CC(NC(=O)c1cc(S(=O)(=O)N(C)C)ccc1N1CCCC1)C1CC2CCC1C2` (centres undefined), the activity change, negative = cytotoxicity entry was “inactive”.

Consider `COCCCn1c(-c2ccc(S(=O)(=O)N3CCOCC3)cc2)csc1=Nc1ccccc1`, for which the activity change, negative = cytotoxicity result is “inactive”.

As for `O=C(CCc1ccc(S(=O)(=O)N2CCOCC2)cc1)Nc1nc(COc2ccccc2)cs1`, the activity change, negative = cytotoxicity entry is “inactive”.

In the case of `O=C(CN1C(=O)c2ccccc2S1(=O)=O)N1CCc2ccccc21`, the activity change, negative = cytotoxicity entry is “inactive”.

`Clc1ccc(-c2noc(CSc3nnc(-c4ccncc4)n3-c3ccccc3)n2)cc1`: the activity change, negative = cytotoxicity entry is “inactive”.

For the compound `Cc1cccc(C)c1NC(=O)N1CCN(c2nc3ccccc3s2)CC1`, the activity change, negative = cytotoxicity result was “inactive”.

With `O=C(NC1CCCCC1)C(c1cccs1)N(Cc1cccs1)C(=O)c1ccco1` (centres undefined), the activity change, negative = cytotoxicity entry is “inactive”.

As to `COc1ccc(-c2nnn(CC(=O)N(Cc3cccs3)C(C)C(=O)NC3CCCC3)n2)cc1OC` (centres undefined), the activity change, negative = cytotoxicity entry is “inactive”.

Turning to `c1ccc2c(c1)OCC(CNc1ncnc3nc[nH]c13)O2` (centres undefined), the activity change, negative = cytotoxicity entry is “inactive”.

For `C[C@H](C(=O)N(C)C[C@@H]1OCc2ccccc2-c2ccccc2C(=O)N([C@@H](C)CO)C[C@H]1C)c1ccccc1`, the activity change, negative = cytotoxicity entry was “inactive”.

Take `C[C@H](C(=O)N(C)C[C@@H]1OCc2ccccc2-c2ccccc2C(=O)N([C@@H](C)CO)C[C@@H]1C)c1ccccc1`: the activity change, negative = cytotoxicity result is “inactive”.

As to `C[C@H]1CN([C@@H](C)CO)C(=O)c2ccccc2-c2ccccc2CO[C@@H]1CN(C)C(=O)Nc1cccc(C(F)(F)F)c1`, the activity change, negative = cytotoxicity entry was “inactive”.

On to `C[C@H]1CN([C@@H](C)CO)C(=O)c2c(c3ccccc3n2C)-c2ccccc2CO[C@H]1CN(C)C(=O)Nc1cccc(F)c1`, for which the activity change, negative = cytotoxicity entry was “inactive”.

Consider `CO[C@H](C(=O)N(C)C[C@@H]1OCc2ccccc2-c2c(n(C)c3ccccc23)C(=O)N([C@H](C)CO)C[C@@H]1C)c1ccccc1`, for which the activity change, negative = cytotoxicity result was “inactive”.

Regarding `C[C@H](CO)N1C[C@H](C)[C@@H](CN(C)C(=O)[C@H](Cc2ccccc2)N(C)C)OCc2ccccc2-c2c(n(C)c3ccccc23)C1=O`, the activity change, negative = cytotoxicity entry is “inactive”.

Take `C[C@H]1CN([C@@H](C)CO)C(=O)c2c(c3ccccc3n2C)-c2ccccc2CO[C@H]1CN(C)C(=O)Cc1ccccc1`: the activity change, negative = cytotoxicity result was “inactive”.

Turning to `COc1ccc(CNC(=O)N(C)C[C@H]2OCc3ccccc3-c3ccccc3C(=O)N([C@H](C)CO)C[C@@H]2C)cc1`, the activity change, negative = cytotoxicity entry was “inactive”.

Regarding `CC1(C)C2CCC1(C)C(OCCNCCOC(=O)Nc1ccccc1)C2` (centres undefined), the activity change, negative = cytotoxicity entry is “inactive”.

`CCN1C(=O)[C@H]2[C@@H](c3ccc(C)cc3)N3C(=O)N(c4cccc(Br)c4)C(=O)[C@@]3(CC)[C@H]2C1=O`: the activity change, negative = cytotoxicity entry was “inactive”.

Turning to `CCN1C(=O)[C@H]2[C@@H](c3ccc(C)cc3)N3C(=O)N(c4cccc(Br)c4)C(=O)[C@@]3(CC(C)C)[C@H]2C1=O`, the activity change, negative = cytotoxicity entry was “inactive”.

Consider `C[C@H](CO)N1C[C@H](C)[C@H](CN(C)S(=O)(=O)c2cccs2)Oc2ccc(NC(=O)Cc3cn(C)c4ccccc34)cc2CC1=O`, for which the activity change, negative = cytotoxicity entry was “inactive”.
